From PubChem BioAssay AID521 (Sanford-Burnham Center for Chemical Genomics, 2006)
Where “and” joins values, the source holds several entries; their conditions need not be identical. Identical values can stand only once. Among all 110,000 compounds or so, about 730 (0.66%) were called active. The sample holds actives, similar compounds and a random draw of the others, so the mix is not that of the screen. A number with no mark means an inactive call. Cut-off read from the data, not from the text of the source: active = inhibition above about 50%; inconclusive = no clear call, values can overlap the other calls; inactive = below that.

What follows are compounds tested against Tyrosine-protein phosphatase non-receptor type 7 (Homo sapiens) (UniProt P35236) (assay: inhibitors of human HePTP phosphatase, primary screen, biochemical, absorbance, leukemia target (AID 521;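 note: plate controls were vehicle for no effect and reference inhibitor for full effect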)). Details: recombinant HePTP phosphatase activity, OD absorbance; at 20 µM; active compounds read high.
Chain of Tyrosine-protein phosphatase non-receptor type 7 (Homo sapiens) (P35236 whole entry, looked up): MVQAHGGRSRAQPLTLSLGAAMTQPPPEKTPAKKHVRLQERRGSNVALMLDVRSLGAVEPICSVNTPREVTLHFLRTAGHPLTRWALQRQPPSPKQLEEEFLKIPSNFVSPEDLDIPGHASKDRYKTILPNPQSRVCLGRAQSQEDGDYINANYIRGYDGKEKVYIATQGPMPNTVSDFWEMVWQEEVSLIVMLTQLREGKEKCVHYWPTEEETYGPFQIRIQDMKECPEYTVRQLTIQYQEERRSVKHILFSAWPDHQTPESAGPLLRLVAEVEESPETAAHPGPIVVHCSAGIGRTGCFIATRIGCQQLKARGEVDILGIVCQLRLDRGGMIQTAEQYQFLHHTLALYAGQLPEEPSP
For `COc1cc2c(cc1NC(=O)c1c(-c3c(F)cccc3Cl)noc1C)oc1ccccc12`, the inhibition was -5.8%. `COc1ccc(-c2noc(-c3ccc(Br)cc3)n2)cc1` was tested, and the inhibition was -4.6%. Work on `Cc1cccc(N(CC(O)CN(C)C)S(=O)(=O)c2ccccc2)c1` (stereo unspecified) yielded an inhibition of -7.9%. In the case of `Nc1nonc1C(=O)N=Nc1c(O)[nH]c2ccccc12`, the inhibition is reported as -0.8%. `CCOCC(=O)Nc1sc2c(c1C(=O)OCC)CCCC2` gave an inhibition of 3.2%. With `CCOc1ccc(NC(=S)NC(NC(=O)c2cccc(C)c2)C(Cl)(Cl)Cl)cc1` (stereo unspecified) the inhibition was 4.6%. For `COC(=O)c1ccc(C(=O)Nc2cc(Cl)ccc2Cl)cc1NC(=O)c1ccccc1C`, the inhibition was -11.5%. Work on `COc1cccc(C(O)c2nc3ccccc3n2C)c1` (stereo unspecified) yielded an inhibition of -6.5%. With `CC(C)=CC1C(C(=O)Nc2ccc(C)cn2)C1(C)C` (stereo unspecified) the inhibition was -10.2%. With `O=C1C=CC2=C3Oc4c(ccc5cc(O)ccc45)C(c4ccccc4C(=O)O)C3C=CC2=C1` (stereo unspecified) the inhibition was 103% (active). `COc1ccccc1C1SCCN1S(=O)(=O)c1ccc(-c2ccccc2)cc1` (stereo unspecified) showed an inhibition of 7.9%. In the case of `O=C(/C=C/c1ccc([N+](=O)[O-])cc1)N1CCc2ccccc2C1`, the inhibition is reported as -1.1%. In the case of `O=C(N=Nc1c(O)[nH]c2ccc([N+](=O)[O-])cc12)c1cccc(Br)c1`, the inhibition is reported as 56.4% (active). `COc1cc(C(=O)N2CCC(Cc3ccccc3)CC2)c([N+](=O)[O-])cc1OC` showed an inhibition of -4.3%. `CCN(CC)c1ccc(C=C2C(=O)N(C)C(=O)N(C)C2=O)c(O)c1` showed an inhibition of -4.9%. `CCOC(=O)c1c(NC(=O)C2CC2c2ccccc2)sc2c1CCC2` (stereo unspecified) was tested, and the inhibition was 77.8% (active). In the case of `O=C(Nc1cccc(I)c1)c1ccc2c(c1)C(=O)N(CC1CCCO1)C2=O` (stereo unspecified), the inhibition is reported as 6.2%. In the case of `Cc1cc(Cl)ccc1OCC(=O)O/N=C(\N)c1ccncc1`, the inhibition is reported as -14.4%. `O=C(CN1C(=O)/C(=C/c2ccccc2F)SC1=S)Nc1ccccc1F` gave an inhibition of -14.9%. `O=[N+]([O-])c1ccc(C=NC23CN4CN(CN(C4)C2)C3)s1` showed an inhibition of 4.4%. Compound `CC1=NN(c2ccc(S(N)(=O)=O)cc2)C(=O)/C1=C\c1ccc(-c2ccc(Cl)c(C(=O)O)c2)o1` has an inhibition of 9.9%. `CC(=O)NC1=NC(=O)/C(=C\c2ccc(-c3cc([N+](=O)[O-])ccc3C)o2)S1` gave an inhibition of -13.7%. `O=C(CCCN1C(=O)/C(=C/c2ccccc2)SC1=S)Nc1ccccc1C(=O)O` showed an inhibition of 10.4%. With `CC(=O)c1ccc(NS(=O)(=O)c2ccccc2[N+](=O)[O-])cc1` the inhibition was 3%. `N#CC1=C(N)n2c(s/c(=C\c3ccc4c(c3)OCO4)c2=O)=C(C#N)C1c1ccc2c(c1)OCO2` (stereo unspecified) was tested, and the inhibition was 86.3% (active). With `CCCCOc1ccc(C(=O)NCc2ccco2)cc1` the inhibition was 6%. Compound `O=C(Nc1ccc(N2CCOCC2)cc1)c1ccc2c(c1)OCO2` has an inhibition of -5.6%. `Cc1cc(N2C(=O)NC(=O)/C(=C\c3cn(C)c4ccccc34)C2=O)ccc1Br` showed an inhibition of 4.9%. With `CCOC(=O)C1=C(C)N=c2s/c(=C\c3ccc4c(c3)OCO4)c(=O)n2C1c1ccc(C)cc1` (stereo unspecified) the inhibition was 1.8%. With `CCOC(=O)c1ccc(N2NC(=O)/C(=C/c3ccc(Br)cc3)C2=O)cc1` the inhibition was 6.5%. With `CC(C)(C)CC(C)(C)NC(=O)CSc1nc2ccccc2s1` the inhibition was 5.4%. `CCOc1ccccc1C(=O)Nc1ccc(Cl)cc1[N+](=O)[O-]` was tested, and the inhibition was -5.6%. `O=C(c1ccc2c(c1)OCO2)N1CCNc2ccccc2C1` gave an inhibition of 7.3%. Work on `COc1ccc(C(=O)Nc2nc(C34CC5CC(CC(C5)C3)C4)c(C)s2)cc1` yielded an inhibition of -13.5%. Compound `Cc1oc2ccccc2c1/C=N/n1cnc2sc3c(c2c1=O)CCCC3` has an inhibition of -2.6%. In the case of `O=C(Nc1ccc(OC(F)(F)F)cc1)c1cnn2c(C(F)(F)F)cc(-c3ccco3)nc12`, the inhibition is reported as 0.1%. With `CCOc1ccccc1NC(=O)c1c(NC(=O)c2ccco2)sc2c1CCC(C)C2` (stereo unspecified) the inhibition was 4.6%. Compound `COc1ccc(/C=N/n2cnc3sc4c(c3c2=O)CCCC4)cc1OC` has an inhibition of 1.7%. Work on `CCc1ccc(-n2c(C)cc(/C=C3/SC(=S)NC3=O)c2C)cc1` yielded an inhibition of 7.1%. Work on `CCCOC(=O)Nc1sc2c(c1C(=O)OCC)CCC2` yielded an inhibition of -6.2%. With `O=C1/C(=C/c2ccc(-c3ccc(Cl)cc3C(=O)O)o2)Sc2ccccc21` the inhibition was 99% (active). With `COc1ccccc1C(=O)NC(NC(=O)c1ccccc1OC)c1ccc(Br)cc1` the inhibition was 7.8%. For `O=C(NC(=S)Nc1ccc(-c2nc3cc(Cl)ccc3o2)cc1)c1ccco1`, the inhibition was 4.7%. Compound `O=C(COc1cc2oc(=O)c3c(c2cc1Cl)CCCC3)OCc1ccccc1` has an inhibition of 7%. `Cc1[nH]n(-c2ccccc2)c(=O)c1C(c1ccc(C(F)(F)F)cc1)c1c(C)[nH]n(-c2ccccc2)c1=O` was tested, and the inhibition was 104% (active). With `COc1ccc(-c2nc(-c3ccccc3)no2)c(OC)c1` the inhibition was 16.7%. With `O=C(NC(=O)c1ccccn1)NC(c1ccccc1)c1ccccc1` the inhibition was -13% and 2.8%. `COCCNC(=O)/C(=C/c1ccc(-c2cc(Cl)ccc2Cl)o1)NC(=O)c1ccc(C)cc1` gave an inhibition of 5.9%. Compound `Cc1ccc(/C=C/C(=O)Nc2nc3ccc(S(C)(=O)=O)cc3s2)cc1` has an inhibition of -6.1%. `COc1cccc(C(=O)N2N=C(c3ccc(F)cc3)CC2(O)C(F)(F)F)c1` (stereo unspecified) was tested, and the inhibition was 4.2%. Work on `O=[N+]([O-])c1ccc(C2Nc3ccc(OC(F)(F)F)cc3C3C=CCC32)cc1` (stereo unspecified) yielded an inhibition of -9.1%. In the case of `Cc1cc(C)c2nc3s/c(=C\c4ccc(-c5ccccc5C(=O)O)o4)c(=O)n3c2c1`, the inhibition is reported as 103% (active). `COc1cccc(/C=C(/C#N)C(=O)Nc2ccc(F)cc2)c1O` was tested, and the inhibition was 9.6%. In the case of `O=C1S/C(=C/c2ccc(-c3ccc(Cl)cc3Cl)o2)C(=O)N1c1ccccc1`, the inhibition is reported as -6.4%. `COc1ccc(C2SCCN2C(=O)c2cc3ccccc3oc2=O)cc1` (stereo unspecified) showed an inhibition of -6.8%. `CCOc1cccc(-c2cc(C(=O)N3CCCCCC3)c3ccccc3n2)c1` gave an inhibition of -11.5%. With `O=C(O)c1cccc(N2C(=O)c3ccc4c5c(ccc(c35)C2=O)CC4)c1` the inhibition was 103% (active). Work on `CCC(=O)Nc1sc(C(=O)N2CCCCC2)c(C)c1C#N` yielded an inhibition of 7.4%. With `COc1ccc(NCN2C(=O)CSC2=O)cc1Cl` the inhibition was 5.1%. `Cc1ccc(/C=N/NC(=O)C2CC(=O)N(c3ccc(Cl)cc3)C2)cc1` (stereo unspecified) gave an inhibition of 4.9%. For `COc1ccc([N+](=O)[O-])cc1-c1ccc(/C=C(\C#N)c2nc3ccc(C)cc3[nH]2)o1`, the inhibition was 103% (active). Work on `Cc1c(Br)c(=O)[nH]c(=O)n1Cc1ccccc1` yielded an inhibition of 0.2%. Compound `CCCOc1ccc(N2C(=O)CC(NCCc3ccc(Cl)cc3)C2=O)cc1` (stereo unspecified) has an inhibition of -18.1%. In the case of `Cc1cc(C)cc(NC(=O)CN2C(=O)c3ccccc3C2=O)c1`, the inhibition is reported as 4.6%. `O=C(NCc1ccco1)Nc1ccncc1` gave an inhibition of -1.8%. `N/C(=C\C(=O)/C=C\c1ccccc1)C(Cl)(Cl)Cl` showed an inhibition of -0.8%. In the case of `O=C(NCc1ccccn1)C(=O)Nc1ccc(Br)cc1`, the inhibition is reported as 7.9%. `COCCCNC(=O)COc1cc(C)c(Cl)c(C)c1` showed an inhibition of 5.1%. For `O=Cc1ccc(/C=C2/SC(=S)N(c3cccc(Cl)c3)C2=O)cc1`, the inhibition was 4.5%. `COc1ccc2nc(C)c(CCC(C)=O)c(Cl)c2c1` was tested, and the inhibition was 6.4%. Compound `CSc1nc(N)c(C#N)c(-c2ccccc2Cl)c1C#N` has an inhibition of -5.7%. `CN(N)c1nc(N2CCCC2)nc(N2CCCC2)n1` gave an inhibition of -2.9%. `O=C1c2ccccc2C(=O)c2c(NC3CCCCC3)cccc21` showed an inhibition of -14.5%. With `CCOc1ccc(N/C(=N\S(=O)(=O)c2ccc(NC(C)=O)cc2)Nc2nc(C)cc(C)n2)cc1` the inhibition was 104% (active). Compound `Cc1ccc2ccc3cccc(S(=O)(=O)O)c3c2n1` has an inhibition of 2.1%. For `CCCCOC(=O)Nc1nnc(-c2ccco2)s1`, the inhibition was -8.6%. In the case of `O=C1NN(c2ccccc2)C(=O)/C1=C/c1ccc(-c2cccc(C(=O)O)c2)o1`, the inhibition is reported as 18.1%. With `Cc1ccc(-c2cc(C(=O)NCc3ccccc3)c3ccccc3n2)o1` the inhibition was 53.4% (active). Work on `CCCOc1ccccc1N/C(=N/S(=O)(=O)c1ccc(C)cc1)Nc1nc(C)cc(C)n1` yielded an inhibition of -1.6%. In the case of `O=C(Cc1ccc(Cl)cc1)Nc1ccc(Cl)cc1C(=O)O`, the inhibition is reported as 1.2%. Work on `Cc1ccc(NC(=O)c2cc(-c3ccc(C)o3)nc3ccccc23)nc1` yielded an inhibition of 2.7%. For `CSc1ccc(-c2c(C#N)c(N)nc3c2c(C)nn3-c2ccccc2)cc1`, the inhibition was 2.8%. `O=c1[nH]c2ccc(Br)cc2c(-c2ccccc2)c1C1=NNC(c2ccc([N+](=O)[O-])cc2)C1` (stereo unspecified) showed an inhibition of 7.3%. For `O=C(O)C1C2C=CC(O2)C1C(=O)Nc1nccs1` (stereo unspecified), the inhibition was 104% (active). `O=C(Cc1c(O)c2ccccc2[nH]c1=O)NCc1ccc(Cl)cc1` was tested, and the inhibition was -5.2%. Compound `Cc1cc(C)c(NC(=O)C(C)Sc2nnc(-c3cccc(F)c3)n2-c2ccccc2)c(C)c1` (stereo unspecified) has an inhibition of -3.5%. In the case of `CCOc1cc(C(=O)Nc2ncccn2)cc(OCC)c1OCC`, the inhibition is reported as -0.3% and 8.9%. `COc1ccc(/C=C2\SC(=Nc3ccc(F)cc3)NC2=O)cc1OC` was tested, and the inhibition was 25.3%. For `Cc1cccc(NC(=O)/C(C#N)=C/c2ccc(-c3ccccc3[N+](=O)[O-])o2)c1`, the inhibition was 2.3%. Compound `COc1cc2c(cc1C)/C(=N/OC(=O)c1ccc(OC)c([N+](=O)[O-])c1)CCC2` has an inhibition of -10.5%. `CCN1C(=O)/C(=C\c2cn(CCOc3ccc(Br)cc3)c3ccccc23)SC1=S` was tested, and the inhibition was 2.4%.
